# Measured values from PubChem BioAssay (Tox21).
# Where “and” joins values, the source holds several entries; their conditions need not be identical. Equal values may be shown once. Records with an inconclusive call do not appear. Where a call stands in place of a potency, no number is given. Some structures have more than one record in an assay (separate samples or runs), and their calls can disagree. Calls of active or inactive are those of the source. Calls follow the shape of the dose curve; as a rule, active = well fitted cell-killing curve with a large enough effect in the repeat runs; inconclusive = weak or mixed curves, or effect the other way; inactive = flat fitted curve, though single readings scatter.
# Test: qHTS assay to identify small molecule that activate the aryl hydrocarbon receptor (AhR) signaling pathway - cell viability counter screen (AID 743086); also: nearly all actives have a fitted effect of over 45% in size
# Details: HepG2-AhR-luc viability, CellTiter-Fluor, 24 h; series mostly up to 70.3 µM
# From the text: U.S. Tox21 Program National Center for Advancing Translational Sciences [NCATS] NIH Chemical Genomics Center [NCGC] U.S. Environmental Protection Agency [EPA] National Institutes of Environmental Health Sciences [NIEHS] National Toxicology Program [NTP] U.S. Food and Drug Administration [FDA] Tox21 Assay overview: The Aryl hydrocarbon Receptor (AhR), a member of the family of basic helix-loop-helix transcription factors, is crucial to adaptive responses to environmental changes. AhR mediates cellular responses to environmental pollutants such as aromatic hydrocarbons through induction of phase I and II enzymes but also interacts with other nuclear receptor signaling pathways A cell based HepG2-AhR-luc assay (HG2L7.5c1 cell line, developed by Dr. Michael S. Denison, University of California at Davis) was used to assess the activation of AhR. HepG2 (human hepatocellular carcinoma) cells were stably transfected with an Ah receptor-responsive firefly luciferase reporter gene plasmid containing 20 dioxin responsive elements and luciferase reporter gene. Increased luciferase activity can be used to identify the compounds that induce AhR activation. The cytotoxicity of the compounds screened against the HepG2-AhR-luc cell line was tested in parallel by measuring the cell viability using CellTiter-Fluor assay in the same wells.
# Tox21 Assay Protocol Summary: 4000 cells in 5 uL/well were dispensed into white wall/solid bottom 1536-well plates using a Multidrop Combi (Thermo Fisher Scientific Inc., Waltham, MA) dispenser. After the assay plates were incubated at 37C for 5 h, 23 nL of compound or DMSO vehicle was transferred to the assay plates by a pintool station (Kalypsys, San Diego, CA). The plates were incubated at 37C for 24 hr. For cell viability measurement, 1 ul/well of CellTiter-Fluor reagent (Promega, Madison, WI) was added into the assay plates using a Flying Reagent Dispenser (FRD) (Aurora Discovery, CA),and then the assay plates were incubated at 37C for 30 min. The fluorescence intensity in the plates was measured using a ViewLux plate reader (PerkinElmer, Shelton, CT), followed by the addition of 4 uL of ONE-Glo Luciferase Assay reagent (Promega) using an FRD (Aurora Discovery). After the assay plates were incubated at room temperature for 30 min, luminescence intensity was measured using a ViewLux plate reader (Perkin Elmer).
# Potency is read from the fitted curve at half-maximal effect.
row,Compound,Potency
1,CNC(=O)Oc1cccc2c1OC(C)(C)C2,inactive
2,CCOP(=S)(OCC)OP(=S)(OCC)OCC,inactive
3,C=C(C)C#N,inactive
4,N#CC(c1ccccc1)c1ccccc1,inactive
5,OC(c1ccc(Cl)cc1)(c1cncnc1)c1ccccc1Cl (stereo not given),inactive
6,CN(C)c1nc(=O)n(C2CCCCC2)c(=O)n1C,inactive
7,CCCCOCC1CO1 (stereo not given),inactive
8,O=S(=O)(O)C(F)(F)C(F)(F)C(F)(F)C(F)(F)C(F)(F)C(F)(F)C(F)(F)C(F)(F)F,inactive
9,Nc1ccc2ccccc2c1,inactive
10,N#CCCCCC#N,inactive
11,[Cl-].[Cl-].[Cl-].[Fe+3],inactive
12,O=C(O)c1nn(Cc2ccc(Cl)cc2Cl)c2ccccc12,inactive
13,NN=C(N)N,inactive
14,CC(O)CN(CC(C)O)CC(C)O (stereo not given),inactive
15,C[N+](C)(C)CC(=O)O,inactive
16,O=C1Nc2ccc(Cl)cc2C(c2ccccc2)=NC1O (stereo not given),inactive
17,[CH3][Sn]([Cl])([Cl])[Cl],inactive
18,OCCOCCO,inactive
19,CCNCC,inactive
20,Cc1cc(Cl)ccc1N=CN(C)C,inactive

row,Compound,Potency
1,CCC(=O)Nc1ccc(Cl)c(Cl)c1,inactive
2,CC(C)(C#N)N=NC(C)(C)C#N,inactive
3,O=NN(c1ccccc1)c1ccccc1,inactive
4,CC(C)CON=O,inactive
5,CCCCOCCOC(C)=O,inactive
6,COc1ccc(C=O)cc1OC,inactive
7,CC[n+]1c(-c2ccccc2)c2cc(N)ccc2c2ccc(N)cc21,inactive and 12.1 µM (active)
8,C=CC(Cl)CCl (stereo not given),inactive
9,CC1(C)Cc2cccc(O)c2O1,inactive
10,O=C1CCCO1,inactive
11,CC(C)=CC1C(C(=O)OCN2C(=O)C3=C(CCCC3)C2=O)C1(C)C (stereo not given),inactive
12,CC(C)(O)C#N,inactive
13,COP(=S)(OC)SCn1nnc2ccccc2c1=O,inactive
14,Clc1ccc(C(Cl)(Cl)Cl)cc1,inactive
15,CCCCCCCC[N+](C)(CCCCCCCC)CCCCCCCC,inactive and 24.3 µM (active)
16,CC1(C)C(C(=O)OC(C#N)c2cccc(Oc3ccccc3)c2)C1(C)C (stereo not given),inactive
17,N#Cc1nn(-c2c(Cl)cc(C(F)(F)F)cc2Cl)c(N)c1S(=O)C(F)(F)F (stereo not given),inactive and 30.8 µM (active)
18,CCOP(=O)(O)OCC (tested in a mixture with another compound),inactive and 30.4 µM (active)
19,COP(=S)(OC)Oc1ccc(S(=O)(=O)N(C)C)cc1,inactive
20,CCOC(=O)c1ccccc1N,inactive
